Bioassay records as filed in PubChem BioAssay.
This is one part of a sample in which hits are shown more often than they occur.
Pf Dd2 growth: inhibitors of Plasmodium falciparum Dd2 growth. P. falciparum Dd2 growth, SYBR Green, 72 h. AID 1347417. 4.3% of 120,000 active. Potency, µM (top dose mostly 28.9 µM), for the others: at the highest dose activity, negative = inhibition, actives largely listed as inhibitors; active = well fitted inhibition curve with a large enough effect;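 note: plate controls were DMSO vehicle for no effect and reference drug for full effect; nearly all actives have a fitted effect of over 65% in size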
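Readout: SYBR Green fluorescence, 485 nm excitation, 535 nm emission, after ~16 h lysis at 37C. Before that, Dd2-infected red cells (2.5% hematocrit) grew 72 h with compound, 29 uM top final concentration.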
* marks the source's active call; other numbers are inactive results; i = inactive; ! = not active in a repeat; [ ] = another dose, or the depositor's remark. Potency is the fitted concentration of half-maximal effect.

SMILES	Pf Dd2 growth
CC1(c2ccccc2)N(Cc2ccccc2C#N)C(=O)OC12CCN(C(=O)c1ccc(F)cc1)CC2 (stereo not drawn)	i
CN(C)c1ccc(CN2CCC3(COc4ccccc4C(=O)N3)C2)cc1 (stereo not drawn)	1%
CCOC(=O)C1CCCN(C(=O)C2CC(c3ccccc3)CN(C(=O)c3cccc(F)c3)C2)C1 (stereo not drawn)	i
CC1=C(c2ccc(F)cc2)S(=O)(=O)N=C1N1CCC(C(=O)NCCc2ccccc2)CC1	i
COc1ccccc1Nc1nn2c(=O)c3ccc(C(=O)NC(C)c4ccccc4)cc3nc2s1 (stereo not drawn)	-14%
N#Cc1cccc(C(=O)N2CCNc3cnc(Nc4cccc(F)c4)nc3C2)c1	i
COc1ccc(-c2nc3cc(C)ccn3c2NC(=O)c2ccc(F)cc2)cc1	21%
CCS(=O)(=O)NCC1(COc2ccccc2)C[C@@H](O)[C@@H](O)C1 (stereo partly drawn)	-6%[44.1 µM]
Cc1ccc(-c2nnc(C3CN(C(=O)c4cccc(F)c4)CC34CCOCC4)o2)cc1 (stereo not drawn)	4µM*
c1ccc(-c2noc(-c3cncnc3NCCc3cccs3)n2)cc1	i
O[C@@H]1C[C@@H](c2nc(-c3ccc(OC(F)(F)F)cc3)no2)N(C2CCOCC2)C1	i
COc1ccc(Nc2c3c(nc4ccccc24)CCC3)cc1Cl	i
COc1cc(CNCCc2ccccc2C)ccc1OCC(O)CN1CCOCC1 (stereo not drawn)	11µM*
Cn1cnnc1CC1CCN(S(=O)(=O)c2ccccc2)CC1	31%
Cc1nn(C(=O)CCCC(=O)N2CCC(Cc3nncn3C(C)C)CC2)c2ccccc12	-10%
O=C(NCC1CC1)c1cccc(OC2CN(C3CCOCC3)C2)c1	i
Cn1nccc1C(=O)N1[C@@H]2CC[C@H]1CC(NC(=O)c1ccncc1)C2 (stereo partly drawn)	19%
O=c1c2ccccc2n(Cc2c(F)cccc2Cl)c(=O)n1Cc1ccccc1	-2%
CC(C(=O)NCCc1nc2ccccc2n1C)C1CCOCC1 (stereo not drawn)	i
O=C(NCCc1ccccc1)N1CCC(OC2CCN(Cc3ccccc3)CC2)CC1	-8%
CCOc1ccc(C2NC(=O)N(CC(=O)N(CC)CC)C3=C2C(=O)OC3)cc1 (stereo not drawn)	3%
N#Cc1ccc(CN2CCN(c3ccc(Cl)nn3)C(=O)C2)cc1	-16%[44.1 µM]
COc1ccc(C(CNC(=O)COc2cc(C)cc(C)c2)N2CCCCC2)cc1 (stereo not drawn)	i
Cn1cccc1C(=O)N1CCCCC1c1nc(-c2cnccn2)n[nH]1 (stereo not drawn)	-4%
O=C(NCCCN1CCCC1=O)C1Cn2cccc2C(=O)N1Cc1ccccc1 (stereo not drawn)	19%
SMILES	Pf Dd2 growth
CC(=O)NCC(=O)N1C[C@@H](COCC2CC2)[C@H](c2ccncc2)C1	47%
CC(C)NC(=O)[C@@H]1C[C@@H](N)CN1C(=O)c1cccc(C#CC(C)(C)O)c1	-10%
NC(=O)[C@@H]1CN(C(=O)c2ccccc2F)C[C@H]1COc1ccccc1	9%
Cc1ccc(NC(=O)CCSc2nc(-c3ccco3)cc(C(F)(F)F)n2)cc1F	0.79µM*
COc1ccc(C2=NOC3(CCN(Cc4cccnc4)C3)C2)cc1 (stereo not drawn)	i
Fc1cccc(-c2nnn3c2nc(NCc2ccc4c(c2)OCO4)c2ccccc23)c1	8%
CC(C)(C)C(=O)N1CCC2(CC1)OCC(C(=O)NCC1CCCO1)N2C(=O)c1ccc(F)cc1 (stereo not drawn)	0%
CNC(=O)c1cc(S(=O)(=O)N[C@H]2[C@H]3CCO[C@H]3[C@@H]2N(C)C)cs1	-11%
CN1CCOC[C@H]1c1ncc(-c2ccc(F)cc2F)[nH]1	i
Cc1nc(N2CCCCC2)n(CC(=O)Nc2cccc(F)c2)c(=O)c1C	4µM*
Cc1cccc(NC(c2ccccc2C)c2ccc3ccc(C)nc3c2O)n1 (stereo not drawn)	5µM*
CC(=O)NC[C@@H]1C=C(C)[C@H](CC(=O)N2CCN(C(C)=O)CC2)C[C@H]1C(C)C	-12%[44.1 µM]
O=C(NCCc1noc(C2CC2)n1)c1n[nH]c2ccccc12	-16%
CCOc1ccc(S(=O)(=O)N2CCc3nc4cc[nH]n4c(=O)c3C2)cc1	8%[5.79 µM]
O=C(c1ccco1)N1CCC(c2n[nH]c(=O)n2-c2ccccc2)CC1	4%
COc1ccc(CNC(=O)C2CCCN(S(=O)(=O)c3cccc4nsnc34)C2)cc1 (stereo not drawn)	-19%
O=C(c1ccoc1)N1CCC(c2nc(C3CCOCC3)no2)C1 (stereo not drawn)	57%
O=C(NC1CCCC1)N[C@@H]1C[C@H](CO)[C@@H](O)[C@H]1O	20%[44.1 µM]
OC[C@@H]1O[C@H](CNC2CCOCC2)[C@H](N2CCCCC2)[C@@H]1O	-12%[44.1 µM]
c1ccc(-c2nnc3ccc(NC4CC4)nn23)nc1	32%[44.1 µM]
O=C1CCN(S(=O)(=O)c2ccccc2)CCCN(C(=O)C2CCC2)CCN1	23%
COCC(=O)N(C)C1CCCc2ccccc21 (stereo not drawn)	-23%[44.1 µM]
CCCN(CCC)C(=O)C1CCCN(S(=O)(=O)c2cc(Br)cc3c2N(C(=O)CC)CC3)C1 (stereo not drawn)	-21%
Cc1cc(C)c(CNC(=O)c2nc(-c3cnn(C)c3)cc3c2ccn3C)c(=O)[nH]1	i
COc1ccc(-c2nnc3ccc(N4CCN(c5ccccn5)CC4)nn23)nc1	13µM*
SMILES	Pf Dd2 growth
CCN(CC)C[C@H]1O[C@H](Cc2cc(-c3ccc(F)cc3)on2)CC[C@@H]1O	7.1µM*
CCN(CC)CCCNC(=O)CSc1nc2nc(C)c(Cc3c(F)cccc3Cl)c(C)n2n1	-29%
CCn1ncc(CN2CCCC23CCN(c2cc(C)nc4ccccc24)CC3)c1C	2µM*
Cc1ccc(NC(=O)Cn2c(N3CCN(c4ccccc4)CC3)nc(C)cc2=O)c(C)c1	-8%
CCn1cc(CN2CCCN(S(=O)(=O)c3ccccc3)CCC(=O)NCC2)c(C)n1	-18%
O=C(C1CN(S(=O)(=O)c2cccs2)CC12CCCCC2)N1CCCC1 (stereo not drawn)	i
C[C@H]1[C@@H]2[C@@H](O)C([C@H](C)C(=O)NC3CC3)CC[C@@]2(C)CC[C@@H]1NC(=O)c1cnccn1 (stereo partly drawn)	i
c1ccc2ncc(CN3CC[C@H](c4nc5ccccc5[nH]4)C3)cc2c1	11µM*
CC1CCCCN1CCCNC(=O)c1ccc2c(c1)sc1nc(-c3ccc(F)cc3)cn12 (stereo not drawn)	1.4µM*
Cc1cc(CN2C[C@@H](CO)[C@H](NC(=O)c3ccccc3)C2)n(C)n1	35%
CC(=O)c1cccc(-n2c(=O)c3c4c(sc3n(Cc3ccccc3Cl)c2=O)CN(C(C)=O)CC4)c1	i
CN1CCC(Oc2nccnc2N2CCOCC2)C1 (stereo not drawn)	25%
O=C(Nc1ccc(Cl)cc1)c1cc(S(=O)(=O)N2CCc3ccccc32)ccc1F	1%
c1ccc(CN2CCC(N3CC(OCC4CC4)C34CCOCC4)CC2)cc1 (stereo not drawn)	5.6µM*
CCOc1ccc(C(=O)Nc2ccc3nc(SCC(=O)N4CCOCC4)sc3c2)cc1	8.9µM*
Cc1ccccc1-c1ncc(CN(C)C(C)c2ccon2)s1 (stereo not drawn)	-17%
CCC(=O)C1=C(c2ccc(OC)c(OC)c2)N(C(=O)CC)n2c(nnc2-c2ccc(C)cc2)S1	-4%
CN(CCc1ccccn1)[C@H]1[C@@H]2OC[C@@H](O2)[C@@H](NCc2ccc3c(c2)OCO3)[C@@H]1O	-9%[44.1 µM]
COc1ccc2[nH]c3c(c2c1)CCNC31CCN(C(=O)C2CCCO2)CC1 (stereo not drawn)	1%
O=C(Nc1cccc(F)c1)C1CCN(S(=O)(=O)c2ccc3[nH]c4c(c3c2)CCCCC4)CC1	11µM*
O=C([C@H](O)c1ccccc1)N1CCc2onc(-c3cccc4ccccc34)c2C1	i
